KCNH2 3.1 inh = qHTS for Inhibitors of KCHN2 3.1: Mutant qHTS; activity change, % (tested at about 1.8 µM); U2OS KCNH2 3.1, thallium flux FluxOr; active compounds read low; 0.95% of 340,000 active; AID 720553, 2013;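 active means maximum activity change below -70%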;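 further: thallium influx rate constant from kinetic fluorescence after stimulation buffer; on the % scale 0 is the no-effect control and ±100 the full control effect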
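Steps: virus added to U2OS suspension (4 h, RT, dark); medium with 10% FBS added, cells plated, 37 C overnight; FluxOr/Red40 loading buffer 45 min RT; stimulation buffer, 2 min kinetic read; rate constant normalized.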
CCT modulator = High-Throughput Screening for Modulators of Cytosolic Chaperonin Activity | purified chaperonin ATPase assay, HTRF ADP detection, 30 min | activity change, % (test concentration not listed), hits read low | 0.3% of 360,000 active | AID 651819, 2012; in the data active means activity change below about -30%; further: on the % scale 0 is the no-effect control and ±100 the full control effect
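Nucleotide hydrolysis assay: TRiC at 20–40 nM final (set by batch activity) with 10 uM ATP, 30 min at 37 °C, in presence of 76 uM compound. Detection by competitive ADP HTRF, 30 min ambient.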
Rango dissoc inh = qHTS Assay for Inhibitors of RanGTP induced Rango (Ran-regulated importin-beta cargo) - Importin beta complex dissociation. 0.071% of 340,000 active. Snurportin-1 (Homo sapiens) + GTP-binding nuclear protein Ran (Homo sapiens) + Importin …. Biochemical FRET Rango-importin beta, RanGTP-induced dissociation. Potency, µM (doses to about 46.1 µM), without a hit: top-dose activity change, negative = inhibition; further: potency means the concentration at half of the fitted maximal effect; % of control where 0% means no effect; nearly all actives have a fitted effect of over 45% in size
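FRET read at 45 min, room temperature: inhibitors block the CFP/YFP signal rise when RanGTP (0.6 uM Ran, 2 mM GTP, 0.2 uM RCC1) frees Rango (0.1 uM) from importin beta (0.25 uM). Pre-read after 5 min compound exposure flags interference.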
Mm-Cpn inhibitor = Inhibitors of TCP-1 ring complex (TRiC) of Methanococcus maripaludis (MmCpn): qHTS. Chaperonin Mm-Cpn (Methanococcus maripaludis). purified Mm-Cpn ATPase, ADP Transcreener TR-FRET. Potency, µM (top dose mostly 76.9 µM), inactives show at the top dose activity, negative = inhibition, usual class: inhibitors. 0.031% of 330,000 active; active means well fitted inhibition curve with a large enough effect; further: potency means the concentration at half of the fitted maximal effect; on the % scale 0 is the no-effect control and ±100 the full control effect; nearly all actives have a fitted effect of over 80% in size
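Eu-cryptate anti-ADP/ADP-d2 competition gives a ratio inversely related to ADP. Enzyme at 25 nM was pre-exposed to compound for 10 min, then given 10 uM ATP for 30 min, 37°C throughout.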
Rango-impB inh = qHTS Assay for Inhibitors of Rango (Ran-regulated importin-beta cargo) - Importin beta complex formation; Importin subunit beta-1 (Homo sapiens), Q14974; Rango CFP/YFP FRET sensor + importin beta, 45 min; Potency, µM (doses to about 92.2 µM), for inactives: at the top dose inhibition of complex formation; 0.031% of 340,000 active; AID 540263, 2011;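 further: potency means the concentration at half of the fitted maximal effect; 0% = DMSO wells and 100% = buffer wells lacking importin beta; nearly all actives have a fitted effect of over 15% in size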
Target sequence (Q14974 whole entry, looked up): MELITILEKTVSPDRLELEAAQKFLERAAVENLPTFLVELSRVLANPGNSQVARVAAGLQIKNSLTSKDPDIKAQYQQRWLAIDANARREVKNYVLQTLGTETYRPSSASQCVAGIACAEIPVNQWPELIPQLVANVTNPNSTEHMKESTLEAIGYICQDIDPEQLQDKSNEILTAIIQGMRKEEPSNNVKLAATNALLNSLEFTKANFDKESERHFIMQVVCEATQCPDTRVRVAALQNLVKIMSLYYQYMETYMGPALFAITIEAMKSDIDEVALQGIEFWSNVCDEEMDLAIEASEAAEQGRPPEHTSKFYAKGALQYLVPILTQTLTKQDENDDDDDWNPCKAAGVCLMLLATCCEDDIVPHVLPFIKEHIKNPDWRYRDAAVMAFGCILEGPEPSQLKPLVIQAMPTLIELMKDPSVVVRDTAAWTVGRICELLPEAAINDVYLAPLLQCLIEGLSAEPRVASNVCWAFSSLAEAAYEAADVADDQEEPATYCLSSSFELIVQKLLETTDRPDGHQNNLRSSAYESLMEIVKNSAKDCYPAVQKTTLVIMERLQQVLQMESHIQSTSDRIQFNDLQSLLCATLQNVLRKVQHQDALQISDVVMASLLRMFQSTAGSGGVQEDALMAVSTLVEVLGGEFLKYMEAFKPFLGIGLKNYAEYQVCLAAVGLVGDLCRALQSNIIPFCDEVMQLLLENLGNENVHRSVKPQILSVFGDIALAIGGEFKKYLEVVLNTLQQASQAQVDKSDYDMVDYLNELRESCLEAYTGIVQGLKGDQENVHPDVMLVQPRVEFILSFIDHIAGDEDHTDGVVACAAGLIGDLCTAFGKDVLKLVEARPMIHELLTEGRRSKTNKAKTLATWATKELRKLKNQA
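Inhibition scored from the CFP 486 nm/YFP 530 nm FRET ratio 45 min after adding 0.125 microM importin beta to 50 nM Rango biosensor preincubated 5 min with compound (room temperature, PBS with DTT, Tween-20, BSA). No-importin wells as positive control.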
KCNH2 WT inh = qHTS for Inhibitors of KCHN2 3.1: Wildtype qHTS | Voltage-gated inwardly rectifying potassium channel KCNH2 (Homo sapiens), Q12809 | U2OS, BacMam KCNH2, thallium flux FluxOr; active compounds read low | activity change, % at 1.84 µM | 0.37% of 340,000 active;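 active means maximum activity change below -70%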; further: on the % scale 0 is the no-effect control and ±100 the full control effect
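U2OS cells transduced with wild-type KCNH2 virus are loaded with FluxOr dye for 45 min, and thallium flux is measured in kinetic reads before and after stimulation buffer. Rate constants are normalized to DMSO controls.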
The depositor's hits bear a star; ! = a repeat was not active; [ ] = dose if it differs, or a comment. In the library only some 1.4% were active in any assay of this set; here they are far more common. Unless noted, the call rests on the fitted dose curve.

CC(=O)N1CCN(c2ccccc2NC(=O)c2cc(Br)ccc2Cl)CC1 was read as KCNH2 3.1 inh -19.1, CCT modulator -1.1, Rango dissoc inh -0.1%, Mm-Cpn inhibitor 0.1%, Rango-impB inh -0.9% and KCNH2 WT inh -0.8.
Screening COc1ccc(C2C(C#N)=C(N)OC3=C2C(=O)CC(C)(C)C3)c([N+](=O)[O-])c1OC (centres undefined) returned KCNH2 3.1 inh -3.6, CCT modulator 0.2, Rango dissoc inh 23.1µM*, Mm-Cpn inhibitor 0.3%, Rango-impB inh inconclusive and KCNH2 WT inh 5.9.
`O=C(CCCCCn1c(=O)[nH]c2ccccc2c1=O)NCCCN1CCN(c2ccccc2F)CC1` gave KCNH2 3.1 inh -70.5*, CCT modulator -6.5, Rango dissoc inh -9.1%, Mm-Cpn inhibitor 3.5%, Rango-impB inh 1.9% and KCNH2 WT inh inconclusive.
Screening O=C(c1cc(Br)c(Br)s1)N1CCOCC1 returned KCNH2 3.1 inh 7.1, CCT modulator -1.8, Rango dissoc inh 9.9%, Mm-Cpn inhibitor 2.7%, Rango-impB inh 0.1% and KCNH2 WT inh -201.0*.
For O=C(NCC1OCCCN1S(=O)(=O)c1cc(F)ccc1F)C(=O)NC1CCCC1 (centres undefined) the results were KCNH2 3.1 inh -1.3, CCT modulator -0.7, Rango dissoc inh -7.8%, Mm-Cpn inhibitor 1.4%, Rango-impB inh 3.1% and KCNH2 WT inh -1.5.
COC(=O)C1Cc2c([nH]c3ccccc23)C2(CCN(Cc3ccccc3)CC2)N1 (centres undefined) was read as KCNH2 3.1 inh -81.2*, CCT modulator 0.1, Rango dissoc inh 14.5%, Mm-Cpn inhibitor 2.6%, Rango-impB inh 2.2% and KCNH2 WT inh -40.0.
Screening CCOc1ccc(CN2CCN(Cc3nc(C(C)C)cs3)CC2CCO)cc1 (centres undefined) returned KCNH2 3.1 inh -96.1*, CCT modulator 0.8, Rango dissoc inh 3.0%, Mm-Cpn inhibitor 2.8% and Rango-impB inh -0.1%.
CCCCN=C1NN=C(c2cc3ccccc3o2)CS1 was read as KCNH2 3.1 inh -11.5, CCT modulator -0.9, Rango dissoc inh -6.4%, Mm-Cpn inhibitor -1.6%, Rango-impB inh -2.9% and KCNH2 WT inh 3.4.
Cc1ccc(NC(=O)c2ncn(CCCNCCCc3ccccc3)n2)cc1C was read as KCNH2 3.1 inh -91.1*, CCT modulator -1.9, Rango dissoc inh -15.1%, Rango-impB inh -0.7% and KCNH2 WT inh -80.4*.
For NC(=O)CSc1nnc(Cc2ccc3c(c2)OCO3)n1C1CCCCC1 the results were KCNH2 3.1 inh -77.4*, CCT modulator -1.7, Rango dissoc inh -6.0%, Mm-Cpn inhibitor 0.4%, Rango-impB inh 2.6% and KCNH2 WT inh 0.4.
For Cc1ccc(C(=O)NCCN2C3=NC[C@H](C)N3C[C@H]2Cc2ccc(O)cc2)cc1Br the results were KCNH2 3.1 inh -15.8, CCT modulator 0.9, Rango dissoc inh -11.9%, Rango-impB inh -4.3% and KCNH2 WT inh -8.8.
For Cc1ccc(OCC(=O)Nc2ccccc2N2CCCC2)c(C)c1 the results were KCNH2 3.1 inh -10.9, CCT modulator -3.8, Rango dissoc inh -12.7%, Mm-Cpn inhibitor -4.7%, Rango-impB inh 0.2% and KCNH2 WT inh active.
Screening CNc1c(NS(=O)(=O)c2ccc(OC)c(Cl)c2)c(=O)oc2ccccc12 returned KCNH2 3.1 inh 18.9, CCT modulator -63.5*, Rango dissoc inh 3.0%, Mm-Cpn inhibitor 4.7%, Rango-impB inh 2.6% and KCNH2 WT inh -4.1.
Screening CCCCCn1c(=N)n(CC(O)COc2ccccc2OC)c2ccccc21 (centres undefined) returned KCNH2 3.1 inh -107.4*!, CCT modulator -4.3, Rango dissoc inh 3.5%, Mm-Cpn inhibitor 3.2%, Rango-impB inh -2.0% and KCNH2 WT inh -84.5*.
CCCn1c(CCc2ccccc2)nnc1SCC(=O)N1CCCC1 was read as KCNH2 3.1 inh 3.2, CCT modulator 2.2, Rango dissoc inh 1.9%, Mm-Cpn inhibitor -0.6%, Rango-impB inh -1.0% and KCNH2 WT inh 0.2.
Screening O=S(=O)(NC1CCCCC1N1CCCCC1)c1ccccc1 (centres undefined) returned KCNH2 3.1 inh 6.2, CCT modulator -0.5, Rango dissoc inh -6.6%, Mm-Cpn inhibitor 1.2%, Rango-impB inh 0.4% and KCNH2 WT inh -2.0.
O=C(NNC(=S)NCc1ccccc1)c1cccnc1 was read as KCNH2 3.1 inh -0.3, CCT modulator 1.2, Rango dissoc inh -7.9%, Mm-Cpn inhibitor 2.3%, Rango-impB inh 6.6% and KCNH2 WT inh -4.6.
O=S(=O)(Oc1ccccc1N1CCCCC1)c1ccccc1 was read as KCNH2 3.1 inh -6.9, CCT modulator -0.8, Rango dissoc inh -5.7%, Mm-Cpn inhibitor 5.3%, Rango-impB inh 0.5% and KCNH2 WT inh 2.6.
Screening Cc1cc(N2CCN(C(=O)Nc3ccc(F)cc3F)CC2)c2ccccc2n1 returned KCNH2 3.1 inh -8.3, CCT modulator -2.2, Rango dissoc inh -8.0%, Mm-Cpn inhibitor -0.3%, Rango-impB inh 0.6% and KCNH2 WT inh -4.0.
Screening Cc1ccc(Nc2cc(C)nc3ncnn23)c(Cl)c1 returned KCNH2 3.1 inh 1.6, CCT modulator -2.7, Rango dissoc inh 12.7%, Mm-Cpn inhibitor -1.0%, Rango-impB inh 0.1% and KCNH2 WT inh 2.7.
Screening O=C(C1CCC(CNc2nc(=S)[nH]c3ccccc23)CC1)N1CCN(c2ccc(F)cc2)CC1 (centres undefined) returned KCNH2 3.1 inh 3.8, CCT modulator -36.0*, Rango dissoc inh 4.0%, Mm-Cpn inhibitor -6.5%, Rango-impB inh 0.0% and KCNH2 WT inh 1.2.
For COc1cccc(N(CC(=O)NC2CCCCC2)C(=O)CCC(=O)Nc2nccs2)c1 the results were KCNH2 3.1 inh -7.0, CCT modulator 1.1, Rango dissoc inh 1.0%, Mm-Cpn inhibitor -1.2%, Rango-impB inh -1.4% and KCNH2 WT inh -7.1.
Screening CN(C)C(CNC(=O)c1cccc(S(=O)(=O)N(C)C)c1)c1ccccc1 (centres undefined) returned KCNH2 3.1 inh -21.8, CCT modulator 0.5, Rango dissoc inh 8.3%, Mm-Cpn inhibitor 1.7%, Rango-impB inh 1.2% and KCNH2 WT inh 2.8.
For COc1ccc(-n2c(C)nc3cc(C(=O)NCCN4CCOCC4)ccc32)cc1 the results were KCNH2 3.1 inh 2.8, CCT modulator 1.2, Rango dissoc inh -6.5%, Mm-Cpn inhibitor 2.9%, Rango-impB inh -2.9% and KCNH2 WT inh -183.5*.
COc1ccc([C@]23Cc4cc(C#N)ccc4C(O2)C2=C(CC4(CCCCC4)OC2=O)O3)cc1 was read as Mm-Cpn inhibitor -2.6%[15.4 µM].

Source: PubChem
